SMILES strings stand for the structures. Records with an inconclusive call do not appear. Where a call stands in place of a potency, no number is given. Active and inactive are the calls of the source. Calls come from the whole dose curve; as a rule, active = well fitted inhibition curve with a large enough effect; inconclusive = small, poorly fitted or top-dose-only effect; inactive = flat fitted curve, though single readings scatter.
Potency is the fitted concentration of half-maximal effect.

The test system of one assay is MKL-2. Put plainly: qHTS assay to identify novel small-molecules to repurpose for Merkel cell carcinoma treatment (AID 1296009). Note: nearly all actives have a fitted effect of over 60% in size. The following applies: MCC and control cell lines, CellTiter-Glo viability, 72 h; series mostly up to 46 µM. In short, it runs like this: (§1)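 Luminescence from CellTiter-Glo, read 10 min after addition at room temperature, reported viability following a 72 hr, 37 degree celsius treatment with NPC or MIPE compounds in titration; values normalized to plate controls.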
On to `CCCN[C@H]1CCc2nc(N)sc2C1`, for which the Potency entry is “inactive”.
Same read-out and setting: under `CCOCC(O)COc1ccc(NC(=O)CC[S+](C)C)cc1` (stereo unspecified) stands “inactive”; under `COc1cc(NS(=O)(=O)c2ccc(N)cc2)nc(OC)n1`, “inactive”.
As for `O=C(N[C@H](CO)[C@H](O)c1ccc([N+](=O)[O-])cc1)C(Cl)Cl`, the Potency result was “inactive”.
On the same count and under the same terms, to `CCCc1cc(C(N)=S)ccn1` belongs “inactive”; to `O=C(O)c1cn(C2CC2)c2cc(N3CCNCC3)c(F)cc2c1=O`, “inactive”.
Consider `O=C(O)CCn1c2c(c3ccccc31)C[C@H](NS(=O)(=O)c1ccc(F)cc1)CC2`, for which the Potency result is “inactive”.
Regarding `Cc1noc(NS(=O)(=O)c2ccc(N)cc2)c1C`, the Potency entry is “inactive”.
On to `CCn1cc(C(=O)O)c(=O)c2cc(F)c(N3CCN(C)CC3)cc21`, for which the Potency result was “inactive”.
Still for that read-out and setting: under `O=C(O)CSCC(=O)NC1CCSC1=O` (stereo unspecified) stands “inactive”.
Still for that read-out and setting: under `CN(C)CCc1c[nH]c2ccc(CS(=O)(=O)N3CCCC3)cc12` stands “inactive”; under `CO[C@@H]1[C@@H](OC(N)=O)[C@@H](O)[C@H](Oc2ccc3c(O)c(NC(=O)c4ccc(O)c(CC=C(C)C)c4)c(=O)oc3c2C)OC1(C)C`, “inactive”; under `CCOc1cc(N)c(Cl)cc1C(=O)NCC1CN(Cc2ccc(F)cc2)CCO1` (stereo unspecified), “inactive”.
The same measure, in the same setting: to `CCC(=O)O[C@]1(C(=O)SCF)[C@H](C)C[C@H]2[C@@H]3C[C@H](F)C4=CC(=O)C=C[C@]4(C)[C@@]3(F)[C@@H](O)C[C@@]21C` belongs “inactive”.
In the case of `Cc1oc(=O)oc1CN1CCN(c2cc3c(cc2F)c(=O)c(C(=O)O)c2n3C(C)S2)CC1` (stereo unspecified), the Potency result was “inactive”.
Turning to `NC1(c2ccc(-c3nc4ccn5c(=O)[nH]nc5c4cc3-c3ccccc3)cc2)CCC1`, the Potency is 13.3 µM (active).
On the same count and under the same terms, under `C[C@@H](CN1CC(=O)NC(=O)C1)N1CC(=O)NC(=O)C1` stands “inactive”.
In the case of `OC(Cn1cncn1)(Cn1cncn1)c1ccc(F)cc1F`, the Potency result is “inactive”.
The same measure, in the same setting: under `O=NN(CCCl)C(=O)NC1CCCCC1` stands “inactive”; under `Clc1ccccc1CN1CCc2sccc2C1`, “inactive”; under `Cn1c(=O)c2c(ncn2CC(O)CO)n(C)c1=O` (stereo unspecified), “inactive”.
Same read-out and setting: under `Cc1cccc(N(C)C(=S)Oc2ccc3ccccc3c2)c1` stands “inactive”; under `CN(CCOc1ccc(CC2SC(=O)NC2=O)cc1)c1ccccn1` (stereo unspecified), “inactive”; under `COC(c1ccccc1)(c1ccccc1)[C@H](Oc1nc(C)cc(C)n1)C(=O)O`, “inactive”.
Still for that read-out and setting: to `CCc1cc(C(N)=S)ccn1` belongs “inactive”; to `COCCCOc1cc(C[C@@H](C[C@H](N)[C@@H](O)C[C@H](C(=O)NCC(C)(C)C(N)=O)C(C)C)C(C)C)ccc1OC`, “inactive”; to `CCN(C)C(=O)Oc1cccc([C@H](C)N(C)C)c1`, “inactive”.
In the case of `CCn1cc(C(=O)O)c(=O)c2cc(F)c(N3CCNCC3)nc21`, the Potency result was “inactive”.
Still for that read-out and setting: to `CC[C@H](NC(C)C)[C@H](O)c1ccc(O)c2[nH]c(=O)ccc12` belongs “inactive”; to `CC(C)OC(=O)C(C(=O)OC(C)C)=C1SC=CS1`, “inactive”.
Same read-out and setting: under `COc1ccc(-c2ccc3cc(C(=O)O)ccc3c2)cc1C12CC3CC(CC(C3)C1)C2` stands “inactive”.
Still for that read-out and setting: to `CCOC(=O)c1ccc(OC(=O)CCCCCN=C(N)N)cc1` belongs “inactive”; to `O=S(=O)(c1cccc2cnccc12)N1CCCNCC1`, “inactive”; to `CNC1CCCN(c2c(F)cc3c(=O)c(C(=O)O)cn(C4CC4)c3c2OC)C1` (stereo unspecified), “inactive”.
In the case of `COc1ccc2c(c1)c(CC(=O)OCC(=O)O)c(C)n2C(=O)c1ccc(Cl)cc1`, the Potency result was “inactive”.

Another assay has as its system NIH3T3. The assay is described as above. The settings on record: MCC and control cell lines, CellTiter-Glo viability, 72 h; at 44.8 µM (top of the series) unless noted. In short, it runs like this: as §1
Regarding `O=C(O)c1cn(C2CC2)c2cc(N3CCNCC3)c(F)cc2c1=O`, the call was inactive.
Same read-out and setting: under `O=C(O)CCn1c2c(c3ccccc31)C[C@H](NS(=O)(=O)c1ccc(F)cc1)CC2` stands “inactive”.
Take `CCn1cc(C(=O)O)c(=O)c2cc(F)c(N3CCN(C)CC3)cc21`: the outcome is “inactive [at 17.4 µM]”.
In the case of `O=C(O)CSCC(=O)NC1CCSC1=O` (stereo unspecified), the outcome was inactive.
Still for that read-out and setting: to `CCOc1cc(N)c(Cl)cc1C(=O)NCC1CN(Cc2ccc(F)cc2)CCO1` (stereo unspecified) belongs “inactive”; to `Cc1oc(=O)oc1CN1CCN(c2cc3c(cc2F)c(=O)c(C(=O)O)c2n3C(C)S2)CC1` (stereo unspecified), “inactive”; to `O=NN(CCCl)C(=O)NC1CCCCC1`, “inactive”.
Same read-out and setting: to `COC(c1ccccc1)(c1ccccc1)[C@H](Oc1nc(C)cc(C)n1)C(=O)O` belongs “inactive”; to `CCc1cc(C(N)=S)ccn1`, “inactive”.
The same measure, in the same setting: under `COCCCOc1cc(C[C@@H](C[C@H](N)[C@@H](O)C[C@H](C(=O)NCC(C)(C)C(N)=O)C(C)C)C(C)C)ccc1OC` stands “inactive”; under `CCn1cc(C(=O)O)c(=O)c2cc(F)c(N3CCNCC3)nc21`, “inactive”.
On to `CC(C)OC(=O)C(C(=O)OC(C)C)=C1SC=CS1`, for which the compound was classed as inactive.
Regarding `COc1ccc(-c2ccc3cc(C(=O)O)ccc3c2)cc1C12CC3CC(CC(C3)C1)C2`, the compound was classed as inactive.
Same read-out and setting: to `CCOC(=O)c1ccc(OC(=O)CCCCCN=C(N)N)cc1` belongs “inactive”.
The same measure, in the same setting: under `CNC1CCCN(c2c(F)cc3c(=O)c(C(=O)O)cn(C4CC4)c3c2OC)C1` (stereo unspecified) stands “inactive”.

The next assay relates to UISO. Described as above. The following applies: MCC and control cell lines, CellTiter-Glo viability, 72 h; series mostly up to 46 µM. The gist of the method: as §1
For orientation: Cellular ATP, detected with luciferase, serves as a proxy for viable cell number.
Take `CCCN[C@H]1CCc2nc(N)sc2C1`: the Potency result was “inactive”.
The same measure, in the same setting: under `CCOCC(O)COc1ccc(NC(=O)CC[S+](C)C)cc1` (stereo unspecified) stands “inactive”; under `COc1cc(NS(=O)(=O)c2ccc(N)cc2)nc(OC)n1`, “inactive”; under `COC(=O)Nc1nc2ccc(C(=O)c3ccccc3)cc2[nH]1`, 4.18 µM (active).
The same measure, in the same setting: to `O=C(N[C@H](CO)[C@H](O)c1ccc([N+](=O)[O-])cc1)C(Cl)Cl` belongs “inactive”; to `CCCc1cc(C(N)=S)ccn1`, “inactive”.
The same measure, in the same setting: to `O=C(O)c1cn(C2CC2)c2cc(N3CCNCC3)c(F)cc2c1=O` belongs “inactive”; to `O=C(O)CCn1c2c(c3ccccc31)C[C@H](NS(=O)(=O)c1ccc(F)cc1)CC2`, “inactive”; to `Cc1noc(NS(=O)(=O)c2ccc(N)cc2)c1C`, “inactive”.
Take `CCn1cc(C(=O)O)c(=O)c2cc(F)c(N3CCN(C)CC3)cc21`: the Potency result is “inactive”.
On the same count and under the same terms, to `O=C(O)CSCC(=O)NC1CCSC1=O` (stereo unspecified) belongs “inactive”.
Turning to `CN(C)CCc1c[nH]c2ccc(CS(=O)(=O)N3CCCC3)cc12`, the Potency result was “inactive”.
With `CO[C@@H]1[C@@H](OC(N)=O)[C@@H](O)[C@H](Oc2ccc3c(O)c(NC(=O)c4ccc(O)c(CC=C(C)C)c4)c(=O)oc3c2C)OC1(C)C`, the Potency result was “inactive”.
On the same count and under the same terms, to `CCOc1cc(N)c(Cl)cc1C(=O)NCC1CN(Cc2ccc(F)cc2)CCO1` (stereo unspecified) belongs “inactive”; to `CCC(=O)O[C@]1(C(=O)SCF)[C@H](C)C[C@H]2[C@@H]3C[C@H](F)C4=CC(=O)C=C[C@]4(C)[C@@]3(F)[C@@H](O)C[C@@]21C`, “inactive”; to `Cc1oc(=O)oc1CN1CCN(c2cc3c(cc2F)c(=O)c(C(=O)O)c2n3C(C)S2)CC1` (stereo unspecified), “inactive”.
Take `NC1(c2ccc(-c3nc4ccn5c(=O)[nH]nc5c4cc3-c3ccccc3)cc2)CCC1`: the Potency is 13.2 µM (active).
Same read-out and setting: under `C[C@@H](CN1CC(=O)NC(=O)C1)N1CC(=O)NC(=O)C1` stands “inactive”; under `OC(Cn1cncn1)(Cn1cncn1)c1ccc(F)cc1F`, “inactive”.
Take `O=NN(CCCl)C(=O)NC1CCCCC1`: the Potency result is “inactive”.
Still for that read-out and setting: to `Clc1ccccc1CN1CCc2sccc2C1` belongs “inactive”; to `Cn1c(=O)c2c(ncn2CC(O)CO)n(C)c1=O` (stereo unspecified), “inactive”; to `Cc1cccc(N(C)C(=S)Oc2ccc3ccccc3c2)c1`, “inactive”.
The same measure, in the same setting: to `CN(CCOc1ccc(CC2SC(=O)NC2=O)cc1)c1ccccn1` (stereo unspecified) belongs “inactive”; to `COC(c1ccccc1)(c1ccccc1)[C@H](Oc1nc(C)cc(C)n1)C(=O)O`, “inactive”.
Still for that read-out and setting: to `CCc1cc(C(N)=S)ccn1` belongs “inactive”; to `COCCCOc1cc(C[C@@H](C[C@H](N)[C@@H](O)C[C@H](C(=O)NCC(C)(C)C(N)=O)C(C)C)C(C)C)ccc1OC`, “inactive”.
Turning to `CCN(C)C(=O)Oc1cccc([C@H](C)N(C)C)c1`, the Potency result was “inactive”.
Turning to `CCn1cc(C(=O)O)c(=O)c2cc(F)c(N3CCNCC3)nc21`, the Potency result is “inactive”.
As to `CC[C@H](NC(C)C)[C@H](O)c1ccc(O)c2[nH]c(=O)ccc12`, the Potency entry is “inactive”.
The same measure, in the same setting: under `CC(C)OC(=O)C(C(=O)OC(C)C)=C1SC=CS1` stands “inactive”.
The same measure, in the same setting: to `COc1ccc(-c2ccc3cc(C(=O)O)ccc3c2)cc1C12CC3CC(CC(C3)C1)C2` belongs “inactive”; to `CCOC(=O)c1ccc(OC(=O)CCCCCN=C(N)N)cc1`, “inactive”.
Same read-out and setting: to `O=S(=O)(c1cccc2cnccc12)N1CCCNCC1` belongs “inactive”; to `CNC1CCCN(c2c(F)cc3c(=O)c(C(=O)O)cn(C4CC4)c3c2OC)C1` (stereo unspecified), “inactive”; to `COc1ccc2c(c1)c(CC(=O)OCC(=O)O)c(C)n2C(=O)c1ccc(Cl)cc1`, “inactive”.

Values taken from PubChem BioAssay (NCATS).
